In the supplement of paper PMC5499739:
Whole data set: some 16,000 sequences, median “Z-score” near -0.37, cut for the highest 2% near 3.1. For the sample, the highest values were picked, then their nearest neighbours and some sequences at random.

These sequences were tested on RBM10 RRM1-ZnF-RRM2 (GST-tagged construct) (assay: RNAcompete 7-mer binding Z-score; higher = stronger binding preference).
Method: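 RNAcompete: 20 pmol GST-tagged RBM10 RNA-binding constructs were incubated with a designed RNA pool of about 241,000 sequences up to 41 nt (1.5 nmol) on glutathione beads for 30 min at 4 °C and washed. Bound RNAs were identified by microarray hybridisation. Each RNA 7-mer is scored by a one-sided Z-score of its enrichment, computed over probes that contain the 7-mer within longer pool sequences.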

Sequence | RNAcompete 7-mer binding Z-score
UAGGUAA | 1.96
AUGCUCA | -0.766
UGUGGCC | 0.0459
AAGGGGG | 3.91
AUGAGGU | 1.83
AUGUGGG | 3.6
AGUGGGU | 3.35
GUGGGGA | 4.25
AGGUUGG | 2.71
UGGUGGG | 4.04
AUAGACA | 0.0532
ACAGGGA | 3.47
CGAAGGU | 1.34
ACGACGA | -0.384
CUUCUCA | -0.981
GGGAGGA | 3.24
AAAGGAG | 3.75
AGGGUGA | 4.25
UGGUGGC | 1.72
UGUACUU | -0.715
GGUGGGU | 3.47
GUACCCC | -0.242
GAGGUGA | 2.6

Sequence | RNAcompete 7-mer binding Z-score
UAAUAGG | 0.742
UUUGCAA | -0.602
AGGCAGG | 1.77
UUGCGGU | -0.0161
UUAAGGA | 0.982
AAGGGUU | 3.94
GUGGGCC | 1.58
GCUGGGA | 1.69
CUUUAUA | -0.752
GAUUGGC | 0.927
UCGUAAG | -0.326
ACGGAGG | 2.57
UGGCGGG | 3.19
GCUGGGG | 2.46
GGGGUGC | 2.58
AUGGGAC | 2.47
GUGGCGG | 3.22
UGCGUGA | 0.381
GAUAGGA | 3.17
CUGAGGG | 1.53
ACGAUAC | -0.413
ACUUUCU | -0.959
AAGAAGA | 1.03

Sequence | RNAcompete 7-mer binding Z-score
GGAGCGA | 2.9
CAAGGAG | 2.31
AUAUAAU | -0.366
UACUUUA | -0.948
GGUGGUU | 2.03
AGGGGUG | 3.14
GGCGAGG | 3.22
UGAGAGG | 1.8
UAGUGGA | 1.52
UGGUGGU | 2.37
CGGGUUU | 1.01
UCUGUCC | -0.81
AUAAGAA | 0.177
UGGAGAG | 2.12
CGGUUGA | 0.876
AAGUUGC | -0.293
AAAGGAA | 3.51
UUUGCCG | -0.766
AGUGGAC | 1.44
UAUUGCG | -0.278
UAGAAGG | 3.2
AGAAAAU | 0.0859
GAUGGUA | 2.46

Sequence | RNAcompete 7-mer binding Z-score
GCCAUCG | -0.646
CGUGGUG | 1.44
AAAAAUU | -0.435
UAGGAAA | 1.6
GUAGGGC | 2.85
UAAGUCA | -0.0816
CCAUUGG | -0.53
GUGGAGC | 2.47
CACAAUU | -0.577
CCGGGUA | 0.814
CUUUAGG | -0.369
ACAAGGG | 3.52
UAGGGCU | 1.3
CGUGGGA | 2.39
GGGGUUA | 3.07
ACGGGAC | 2.19
GGUAGGA | 3.37
GAUGAGG | 3.6
CAGAAGG | 2.37
GCGCGGC | 0.811
AAUAUGG | 1.27
GUGGGAU | 3.57
AAAGGGG | 4.22

Sequence | RNAcompete 7-mer binding Z-score
AGGAUGC | 0.887
GUGGCCA | 0.403
UGAAUGG | 2.22
GUUGCCG | -0.216
CUCGAAA | -0.493
AGUGGAA | 3.21
UAAGGAU | 1.55
AGCAUUU | -0.726
UACACCC | -0.77
CUUCCUU | -0.759
CGUCAUA | -0.519
AUGACUA | -0.347
UGUCAGA | -0.402
UCUUGCG | -0.664
UUGGGAU | 1.9
UGAAGGG | 3.56
CGGAAUA | 0.65
GUUACUC | -0.581
CGGGAUG | 2.31
GCUUCCG | -0.799
GGUCAGC | 0.716
GGGGAUU | 2.36
UGAGGAG | 1.94

Sequence | RNAcompete 7-mer binding Z-score
CAUGAGG | 1.35
UUUCGAU | -0.664
CACGUGC | -0.428
AAGGGUA | 4.27
ACCUCCG | -0.737
GCGUGGA | 2.22
CGGCACA | 0.133
AAGUGGA | 3.2
CUGCCAG | -0.606
CGGUAAA | 0.352
UGGGGAU | 3.05
GUGGGUA | 3.07
CCAGCUA | -0.719
UAGGAGA | 1.78
AGUAUAU | -0.351
GGGAAUG | 3.43
CUUAAUC | -0.905
UCUUUAA | -0.803
AGUGGUG | 2.24
CGGGUGG | 3.24
AAGGAUG | 3.89
GUCGAGG | 1.9
UUGGGGA | 2.27

Sequence | RNAcompete 7-mer binding Z-score
AGUGGGC | 2.96
AGGGAUU | 2.37
CAUGCAA | -0.289
GAGGAGG | 2.99
GGCUAAA | 0.661
ACGGAAC | 0.785
UUGGUGA | 1.39
UGCUGCG | -0.34
AUGGGAG | 3.64
AGGGAAC | 3.06
GGCAUGC | 0.228
CUAGGGA | 1.6
UUGAGGA | 1.04
CGGGUGA | 2.55
UUCCAGC | -0.715
GGGGGGG | 2.58
UCACCAA | -0.65
UAGCGGA | 1.01
GGUGGGC | 3.19
UACUCUC | -0.734
GCAAGGU | 2.17
UAUGAAC | -0.195
CGUAGAG | 0.636

Sequence | RNAcompete 7-mer binding Z-score
GGGUCUG | 0.993
CAAAUAG | -0.144
CGGGAGG | 2.96
AGGGGUA | 3.66
AAGGGAC | 3.43
AUGGGCU | 1.51
UGCCACC | -0.759
CGAUAAU | -0.256
GACUCCA | -0.704
UGUAGCC | -0.624
GUUAGGG | 3.65
ACGGGUG | 3.24
AAUAGGC | 0.924
GCCACUU | -0.992
UCACAAU | -0.511
UUGGGGU | 2.84
UUCCACA | -0.508
UAACAGG | 1.14
CCGUCCA | -0.704
GAGAGGG | 2.75
GGCUUCA | -0.428
GAGGGCU | 1.27
UACCCCG | -0.551
